Bioassay records (PubChem BioAssay)
Sampled rows, rich in hits. Any-hit rate of the full collection: about 3.5%.
mHTT CaM bind – inhibitors of human mutant huntingtin-calmodulin interaction | P42858 | AlphaScreen His-mHTT/GST-CaM binding, luminescence | inhibition, % at 15 µM | 3.6% of 190,000 active | AID 1671202;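 also: 0% = both proteins with DMSO and 100% = one protein alone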
Pf apPOL inh – Pf-apPOL DNA polymerase inhibition. Recombinant Pf-apPOL, molecular beacon fluorescence, 1.5 h. inhibition, % at 10 µM. 0.25% of 210,000 active
The depositor's hits bear a star; · = no result given. Rule as the data show it: active = inhibition above about 50%; inactive = the rest.

SMILES	mHTT CaM bind	Pf apPOL inh
O=C(c1ccc(F)cc1)N1CCC(CCNS(=O)(=O)c2ccc3c(c2)CCCC3)CC1	46	1
O=C1C(=Cc2cc3cc(Br)ccc3o2)Oc2c1ccc(O)c2CN1CCN(CCO)CC1	60*	1
Cc1c(Cl)cccc1NC(=O)N1CCN(C2=CC3=NCC(C)N3C=N2)CC1 (stereo not given)	0	-4
O=C1N=c2ccccc2=C1c1sc(Nc2cccc(O)c2)nc1O	61*	-1
Cc1ccc(C)c(Cc2c(C)nc3c(C(=O)NC(C)C)cnn3c2C)c1	79*	-9
Cc1cccc(C(=O)NN2CCN(C)CC2)c1	-2	3
O=S(=O)(Nc1ccc(F)cc1)c1cccnc1Nc1cccc(Cl)c1	93*	6
CCCC(C(=O)O)N1C(=O)C(=CC=Cc2ccco2)SC1=S (stereo not given)	84*	92*
CC1(C(=O)NCc2ccccc2)CCCN(S(C)(=O)=O)C1 (stereo not given)	-3	3
O=C1Nc2ccccc2/C1=C/c1ccc(Cl)cc1Cl	10	-2
CCOc1ccc(C(=O)N2CC(=O)Nc3ccc(C)cc3C2c2ccc(F)cc2)cc1OCC (stereo not given)	65*	0
O=C(Cc1ccc(F)cc1)Nc1nc2c(s1)CSc1ccccc1-2	16	1
COc1ccc2nc(NC(=O)C3CC(=O)N(CCc4c[nH]c5ccc(C)cc45)C3)sc2c1 (stereo not given)	85*	-1
O=c1sc2ccccc2c(Nc2ccc([N+](=O)[O-])cc2)c1[N+](=O)[O-]	25	·
CSc1ccc(/C=C2\C(=O)Nc3ccc(Br)cc32)cc1	39	3
Cc1sc(NC(=O)C2CC2c2ccccc2)c(C#N)c1C (stereo not given)	3	-5
O=C(c1cccc(Cl)c1)N1CCC2(C1)NC(=O)N(Cc1ccc(F)cc1)C2=O (stereo not given)	10	-2
COCCn1cc2c3c(cccc31)CN(C(=O)CCCc1ccccc1)CC2	91*	-4
COc1ccc(-n2cc(-c3ccccc3)nc2SC)cc1Cl	31	2
Cc1c(C)n2c(SCC(=O)NCc3ccco3)nnc2[nH]c1=O	-9	2
CCCC(=O)Nc1ccccc1NC(=O)c1ccc(Cl)cc1Cl	1	-1
CC(=O)n1c(C=Nc2ccc(Cl)cc2)c(O)c2ccccc21	-2	-1
COc1ccc(C(=O)Nc2c3c(nn2-c2cccc(C)c2)CSC3)cc1OC	45	-4
Cc1ccccc1NC(=O)c1cc2n(n1)CCCN(Cc1ccccc1)C2=O	0	1
COc1ccc(-c2nc3n(n2)C(c2ccccc2)C2=C(CCCC2=O)N3)cc1OC (stereo not given)	60*	0
SMILES	mHTT CaM bind	Pf apPOL inh
O=S(=O)(NCCCO)c1ccc2c(c1)C(=NO)c1cc(S(=O)(=O)NCCCO)ccc1-2	5	26
O=C(CC1CCN(S(=O)(=O)c2cccs2)CC1)N1CCCCC1	-5	0
O=C(c1ccc2c(c1)OCO2)N1CCC(CCOCc2ccccc2F)CC1	-6	-1
Cc1cc(S(=O)(=O)N=C(N)c2ccc(C(N)=O)cc2)cc(C)c1F	·	4
O=[N+]([O-])c1cccc2c1NC(c1ccccc1Br)C1CC=CC21 (stereo not given)	63*	-1
COC(=O)c1ccc(S(=O)(=O)N2CCCN(c3ccc(C(F)(F)F)cn3)CC2)n1C	·	-16
COc1ccc(CN(CCC2(c3ccccc3)CCOC(C)(C)C2)C(C)=O)cc1OC (stereo not given)	68*	1
O=C(CSc1ccc(F)cc1)Nc1nnc(C2CC(=O)N(c3ccccc3)C2)o1 (stereo not given)	21	4
c1ccc(-c2nc(-c3ccc4c(c3)sc3ccccc34)c(-c3ccccc3)[nH]2)cc1	55*	·
O=C(Nc1ccccc1F)c1cc2n(n1)CCCN(Cc1ccc(F)cc1)C2=O	-4	4
CC1Oc2ccc(NC(=O)C3CC3)cc2CN(Cc2ccccc2F)C1=O (stereo not given)	2	-4
Clc1ccc2c(c1)C1C=CCC1C(c1cccc3ccccc13)N2 (stereo not given)	65*	·
CCCC(=O)NC(c1ccc(OC)cc1)c1ccc2cccnc2c1O (stereo not given)	100*	-3
O=C(CN1C(=O)/C(=C/c2ccc(C(F)(F)F)cc2)Sc2ccccc21)N1CCCC1	14	4
Cn1c(=O)c(NCCc2ccc(Cl)cc2)nc2ccncc21	-2	-5
COc1ccc(-c2coc3c(C)c4oc(=O)c5c(c4cc23)CCC5)cc1	2	-4
CC1(C)C(C=C(Cl)Cl)C1C(=O)Nc1sc2c(c1C#N)CCC2 (stereo not given)	1	-1
COc1ccc(CN2CCN(S(=O)(=O)c3cccc4nsnc34)CC2)c(OC)c1OC	6	-6
COc1cccc(NC(=O)N2C(=O)C(=O)c3cc(Br)ccc32)c1	73*	28
CCSC1=C(C#N)C(c2cc(OC)c(OC)c(OC)c2)C2=C(CCCC2=O)N1 (stereo not given)	0	-4
O=C1C2C3C=CC(O3)C2C(=O)N1c1cc(C(F)(F)F)ccc1Cl (stereo not given)	-4	-3
CN(C)c1ccc(N2CC(=O)SC2=NC#N)cc1	55*	·
Cc1ccc(C)c(S(=O)(=O)N=C2C=C(Br)C(=O)c3ccccc32)c1	46	-7
O=[N+]([O-])C1=Cc2ccccc2OC1c1ccccc1 (stereo not given)	36	·
COc1cccc(C2=N/C(=C/c3ccc(OC)c(OC)c3)C(=O)O2)c1	17	-2
SMILES	mHTT CaM bind	Pf apPOL inh
O=C1S/C(=C\c2ccccc2)C(=O)N1c1cccc(O)c1	13	-2
COc1ccc(OCC2c3cc(OC)c(OC)cc3CCN2C(=O)c2cccc(OC)c2)cc1 (stereo not given)	4	-2
COc1ccc(C2=NN(CCc3ccccn3)C(=O)C2)cc1	87*	0
CC1=NN(c2ccccc2)C(=O)/C1=C/c1ccc(-c2ccc([N+](=O)[O-])cc2C)o1	1	-9
CC1CCCN(S(=O)(=O)c2ccc(C(=O)Nc3nc(-c4ccccn4)cs3)cc2)C1 (stereo not given)	100*	-1
COc1cc(C2C=C(c3cccc(Br)c3)Nc3ncnn32)cc(OC)c1OC (stereo not given)	100*	-9
COc1cccc(CN2CCCC2c2cc(C)no2)c1OC (stereo not given)	15	7
Cc1ccccc1CC(=O)N1CCCN(c2cc(-c3ccccc3)[nH]n2)CC1	61*	-8
O=C1C(=O)N(Cc2cccc(C(F)(F)F)c2)c2ccccc21	48	-5
CC(C)CN(CC(C)C)S(=O)(=O)c1ccc(C(=O)Nc2nc(-c3ccccn3)cs2)cc1	52*	-4
COc1cccc(C(=O)N2CC3(COC(C)(C)OC3)C2)c1	-8	-6
CCC(=O)N1CCc2cc(Br)cc(S(=O)(=O)N(CC)CCN(C)C)c21	-2	-4
CCc1ccc(C(=O)N2CCC3(C2)C(=O)Nc2ccccc23)cc1 (stereo not given)	42	-5
Fc1ccc(Cn2cnc3ccccc32)cc1	1	1
CCOC(=O)Oc1cc2sc(=O)oc2cc1Br	30	-3
COc1ccc(NCc2ccc([N+](=O)[O-])s2)c(OC)c1	67*	22
